Source: the supplement of paper PMC10849652
Of roughly 7,900 targets only a part is listed; those with a hit were picked by preference. About 0.6% of all pairs of compound and target were hits. A number with no mark means an inactive call.

Experiments:
Assay in all cases: log2 fold change, soluble protein after heating vs DMSO (PISA); higher = thermal stabilisation; K562 cells, 10 uM, 30 min; active = over 0.2 and 3.5 SD of the protein, either way, in both replicates (recomputed)
saracatinib = compound: CN1CCN(CCOc2cc(OC3CCOCC3)c3c(Nc4c(Cl)ccc5c4OCO5)ncnc3c2)CC1 [saracatinib]
Procedure, shortened: (§1)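 K562 cells at 2×10^6 cells/mL were exposed to 10 μM compound for 30 min, then aliquots were heated for 3 min across 48°C-58°C, pooled, and extracted in PBS containing 0.5% NP-40 at 4°C. The supernatant after 21,000xg for 90 min was taken as soluble protein and measured by TMTpro 16plex LC-MS/MS with channel sums equalised. Thermal stability is reported relative to control samples, with values from duplicates. Fold changes are given on a log2 scale.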

sotrastaurin = compound: CN1CCN(c2nc(C3=C(c4c[nH]c5ccccc45)C(=O)NC3=O)c3ccccc3n2)CC1 [sotrastaurin]
Procedure, shortened: as §1

alvocidib = compound: CN1CC[C@H](c2c(O)cc(O)c3c(=O)cc(-c4ccccc4Cl)oc23)[C@H](O)C1 [alvocidib]
Procedure, shortened: as §1

Tubastatin A = compound: CN1CCc2c(c3ccccc3n2Cc2ccc(C(=O)NO)cc2)C1 [Tubastatin A]
Procedure, shortened: as §1

[1] = compound: CNC(=O)C1=CC=CC=C1NC2=NC(=NC=C2Cl)NC3=C(C=C(C=C3)N4CCOCC4)OC
Procedure, shortened: as §1

defactinib = compound: CNC(=O)c1ccc(Nc2ncc(C(F)(F)F)c(NCc3nccnc3N(C)S(C)(=O)=O)n2)cc1 [defactinib]
Procedure, shortened: as §1

rucaparib = compound: CNCc1ccc(-c2[nH]c3cc(F)cc4c3c2CCNC4=O)cc1 [rucaparib]
Procedure, shortened: as §1

[2] = compound: CNc1nc(-c2ccc3c(N)n[nH]c3c2)cc(N2C[C@@H](C(=O)NC3CCCCC3)CC[C@H]2C)n1
Procedure, shortened: as §1

encorafenib = compound: COC(=O)N[C@@H](C)CNc1nccc(-c2cn(C(C)C)nc2-c2cc(Cl)cc(NS(C)(=O)=O)c2F)n1 [encorafenib]
Procedure, shortened: as §1

[3] = compound: COC(=O)[C@H](CCSC)NC(=O)C1=C(C=C(C=C1)NC[C@H](CS)N)C2=CC=CC=C2
Procedure, shortened: as §1

[4] = compound: COC1=CC=C(C=C1)CN2C=CC3=C2C=C(C=C3)C(=O)NO
Procedure, shortened: as §1

filanesib = compound: CON(C)C(=O)N1N=C(c2cc(F)ccc2F)S[C@@]1(CCCN)c1ccccc1 [filanesib]
Procedure, shortened: as §1

zotarolimus = compound: CO[C@H]1C[C@@H]2CC[C@@H](C)[C@@](O)(O2)C(=O)C(=O)N2CCCC[C@H]2C(=O)O[C@H]([C@H](C)C[C@@H]2CC[C@H](n3cnnn3)[C@H](OC)C2)CC(=O)[C@H](C)/C=C(\C)[C@@H](O)[C@@H](OC)C(=O)[C@H](C)C[C@H](C)/C=C/C=C/C=C/1C [zotarolimus]
Procedure, shortened: as §1

idasanutlin = compound: COc1cc(C(=O)O)ccc1NC(=O)[C@@H]1N[C@@H](CC(C)(C)C)[C@](C#N)(c2ccc(Cl)cc2F)[C@H]1c1cccc(Cl)c1F [idasanutlin]
Procedure, shortened: as §1

alisertib = compound: COc1cc(Nc2ncc3c(n2)-c2ccc(Cl)cc2C(c2c(F)cccc2OC)=NC3)ccc1C(=O)O [alisertib]
Procedure, shortened: as §1

[5] = compound: COc1cc2nc(-c3cc(F)ccc3O)nc(N[C@@H]3CNC[C@H]3C(C)(C)O)c2cc1OC
Procedure, shortened: as §1

gefitinib = compound: COc1cc2ncnc(Nc3ccc(F)c(Cl)c3)c2cc1OCCCN1CCOCC1 [gefitinib]
Procedure, shortened: as §1

[6] = compound: COc1cccc2cc(-c3nc([C@H]4CC[C@H](C(=O)O)CC4)n4ncnc(N)c34)[nH]c12
Procedure, shortened: as §1

lapatinib = compound: CS(=O)(=O)CCNCc1ccc(-c2ccc3ncnc(Nc4ccc(OCc5cccc(F)c5)c(Cl)c4)c3c2)o1 [lapatinib]
Procedure, shortened: as §1

pictilisib = compound: CS(=O)(=O)N1CCN(Cc2cc3nc(-c4cccc5[nH]ncc45)nc(N4CCOCC4)c3s2)CC1 [pictilisib]
Procedure, shortened: as §1

UniProt Q5JTZ9, sequence (Q5JTZ9 whole entry, looked up): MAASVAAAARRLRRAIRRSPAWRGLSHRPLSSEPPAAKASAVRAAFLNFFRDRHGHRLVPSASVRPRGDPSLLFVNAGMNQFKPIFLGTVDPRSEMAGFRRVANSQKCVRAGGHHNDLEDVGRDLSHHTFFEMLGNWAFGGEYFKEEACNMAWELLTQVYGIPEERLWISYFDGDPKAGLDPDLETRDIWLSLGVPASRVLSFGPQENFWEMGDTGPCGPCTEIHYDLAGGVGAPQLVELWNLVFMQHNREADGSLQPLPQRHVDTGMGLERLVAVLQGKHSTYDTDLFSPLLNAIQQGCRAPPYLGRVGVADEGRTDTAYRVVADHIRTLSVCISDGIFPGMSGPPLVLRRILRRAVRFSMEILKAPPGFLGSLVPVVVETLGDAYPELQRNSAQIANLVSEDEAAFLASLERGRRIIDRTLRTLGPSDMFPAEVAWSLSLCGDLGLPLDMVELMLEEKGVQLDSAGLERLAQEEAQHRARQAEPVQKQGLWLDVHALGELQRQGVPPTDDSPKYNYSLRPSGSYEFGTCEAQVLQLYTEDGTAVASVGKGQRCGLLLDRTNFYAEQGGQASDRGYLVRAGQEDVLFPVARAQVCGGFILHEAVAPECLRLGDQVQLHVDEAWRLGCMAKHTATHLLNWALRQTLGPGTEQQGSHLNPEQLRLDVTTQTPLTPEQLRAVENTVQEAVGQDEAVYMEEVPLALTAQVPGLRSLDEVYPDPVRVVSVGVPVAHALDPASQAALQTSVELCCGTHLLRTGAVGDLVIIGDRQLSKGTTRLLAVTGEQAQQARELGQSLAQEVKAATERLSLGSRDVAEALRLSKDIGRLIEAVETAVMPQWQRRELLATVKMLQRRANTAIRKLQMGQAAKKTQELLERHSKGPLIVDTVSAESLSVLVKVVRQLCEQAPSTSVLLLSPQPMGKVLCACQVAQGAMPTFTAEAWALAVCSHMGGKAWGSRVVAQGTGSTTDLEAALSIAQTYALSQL
UniProt Q9H8Y5, sequence (Q9H8Y5 whole entry, looked up): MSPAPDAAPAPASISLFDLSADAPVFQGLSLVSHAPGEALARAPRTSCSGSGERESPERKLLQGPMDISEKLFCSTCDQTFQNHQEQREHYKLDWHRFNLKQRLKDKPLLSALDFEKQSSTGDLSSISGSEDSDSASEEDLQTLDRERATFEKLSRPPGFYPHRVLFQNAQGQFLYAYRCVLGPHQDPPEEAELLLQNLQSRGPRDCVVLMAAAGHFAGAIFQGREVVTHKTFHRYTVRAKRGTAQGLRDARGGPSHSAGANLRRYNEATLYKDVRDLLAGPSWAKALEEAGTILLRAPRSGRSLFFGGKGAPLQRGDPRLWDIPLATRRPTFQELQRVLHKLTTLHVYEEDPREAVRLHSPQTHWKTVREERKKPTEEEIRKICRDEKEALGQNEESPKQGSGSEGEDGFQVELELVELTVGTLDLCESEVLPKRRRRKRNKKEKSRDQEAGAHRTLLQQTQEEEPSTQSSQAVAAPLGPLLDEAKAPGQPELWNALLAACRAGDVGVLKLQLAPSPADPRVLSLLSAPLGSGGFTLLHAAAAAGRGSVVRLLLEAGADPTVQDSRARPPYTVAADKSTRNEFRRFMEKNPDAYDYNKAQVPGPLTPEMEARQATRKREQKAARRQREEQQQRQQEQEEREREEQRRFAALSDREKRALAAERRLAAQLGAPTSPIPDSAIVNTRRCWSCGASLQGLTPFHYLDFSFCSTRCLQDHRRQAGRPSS
UniProt Q13685, sequence (Q13685 whole entry, looked up): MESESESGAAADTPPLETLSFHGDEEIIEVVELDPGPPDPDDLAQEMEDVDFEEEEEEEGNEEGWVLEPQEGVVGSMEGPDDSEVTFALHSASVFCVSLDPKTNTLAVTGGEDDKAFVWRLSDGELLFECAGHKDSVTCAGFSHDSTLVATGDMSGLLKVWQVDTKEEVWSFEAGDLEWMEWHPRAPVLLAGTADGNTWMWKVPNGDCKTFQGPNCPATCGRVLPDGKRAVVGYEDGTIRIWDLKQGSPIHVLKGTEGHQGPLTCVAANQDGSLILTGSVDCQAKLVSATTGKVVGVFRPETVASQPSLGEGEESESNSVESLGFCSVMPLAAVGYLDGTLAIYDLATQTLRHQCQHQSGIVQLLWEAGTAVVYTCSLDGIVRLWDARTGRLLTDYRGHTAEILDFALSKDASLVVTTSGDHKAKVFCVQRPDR
UniProt P55196, sequence (P55196 whole entry, looked up): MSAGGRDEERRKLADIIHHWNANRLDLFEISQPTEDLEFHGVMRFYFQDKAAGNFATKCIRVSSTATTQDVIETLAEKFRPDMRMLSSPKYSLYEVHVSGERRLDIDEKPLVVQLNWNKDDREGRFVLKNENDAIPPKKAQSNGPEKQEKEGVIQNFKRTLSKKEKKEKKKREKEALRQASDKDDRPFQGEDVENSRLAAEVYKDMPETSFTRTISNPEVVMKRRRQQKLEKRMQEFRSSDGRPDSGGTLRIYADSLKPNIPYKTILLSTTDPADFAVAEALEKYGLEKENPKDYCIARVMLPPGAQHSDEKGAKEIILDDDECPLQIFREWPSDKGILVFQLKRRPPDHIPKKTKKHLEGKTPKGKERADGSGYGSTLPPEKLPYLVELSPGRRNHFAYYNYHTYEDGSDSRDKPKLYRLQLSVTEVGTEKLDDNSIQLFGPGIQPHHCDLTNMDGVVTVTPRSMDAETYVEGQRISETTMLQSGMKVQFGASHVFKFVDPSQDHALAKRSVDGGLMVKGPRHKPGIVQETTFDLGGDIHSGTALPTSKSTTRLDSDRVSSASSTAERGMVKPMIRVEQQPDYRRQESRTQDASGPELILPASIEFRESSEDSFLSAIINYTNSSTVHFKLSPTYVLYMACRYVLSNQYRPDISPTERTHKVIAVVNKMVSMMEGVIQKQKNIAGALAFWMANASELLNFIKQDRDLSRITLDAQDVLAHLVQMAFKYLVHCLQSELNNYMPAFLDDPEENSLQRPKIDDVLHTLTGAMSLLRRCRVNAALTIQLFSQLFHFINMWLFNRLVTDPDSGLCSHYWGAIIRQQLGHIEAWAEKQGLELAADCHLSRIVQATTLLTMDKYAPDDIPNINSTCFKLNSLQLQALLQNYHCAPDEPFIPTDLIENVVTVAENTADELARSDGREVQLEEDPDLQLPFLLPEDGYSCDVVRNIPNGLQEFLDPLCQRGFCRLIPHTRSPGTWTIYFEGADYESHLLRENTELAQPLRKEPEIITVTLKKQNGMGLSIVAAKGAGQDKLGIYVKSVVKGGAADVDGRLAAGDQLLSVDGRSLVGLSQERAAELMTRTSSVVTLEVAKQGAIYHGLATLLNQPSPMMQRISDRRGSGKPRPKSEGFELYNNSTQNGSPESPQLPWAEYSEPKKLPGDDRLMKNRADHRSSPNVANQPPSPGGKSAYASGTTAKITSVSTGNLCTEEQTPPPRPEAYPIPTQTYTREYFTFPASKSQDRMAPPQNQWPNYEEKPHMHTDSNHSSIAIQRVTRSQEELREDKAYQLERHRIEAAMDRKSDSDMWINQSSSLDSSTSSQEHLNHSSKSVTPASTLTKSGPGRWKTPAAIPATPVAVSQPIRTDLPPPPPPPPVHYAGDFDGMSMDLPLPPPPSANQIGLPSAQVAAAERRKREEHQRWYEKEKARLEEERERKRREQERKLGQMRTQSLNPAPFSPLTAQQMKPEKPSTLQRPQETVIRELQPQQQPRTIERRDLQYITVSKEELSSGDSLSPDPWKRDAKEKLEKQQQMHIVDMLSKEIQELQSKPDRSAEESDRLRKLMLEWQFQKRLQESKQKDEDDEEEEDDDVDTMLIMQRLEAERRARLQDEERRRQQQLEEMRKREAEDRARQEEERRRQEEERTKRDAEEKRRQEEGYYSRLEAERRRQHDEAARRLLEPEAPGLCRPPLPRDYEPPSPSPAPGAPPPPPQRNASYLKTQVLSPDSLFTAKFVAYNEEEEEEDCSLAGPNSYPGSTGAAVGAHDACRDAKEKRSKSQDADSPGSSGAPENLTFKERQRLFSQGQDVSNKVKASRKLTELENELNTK
UniProt P54709, sequence (P54709 whole entry, looked up): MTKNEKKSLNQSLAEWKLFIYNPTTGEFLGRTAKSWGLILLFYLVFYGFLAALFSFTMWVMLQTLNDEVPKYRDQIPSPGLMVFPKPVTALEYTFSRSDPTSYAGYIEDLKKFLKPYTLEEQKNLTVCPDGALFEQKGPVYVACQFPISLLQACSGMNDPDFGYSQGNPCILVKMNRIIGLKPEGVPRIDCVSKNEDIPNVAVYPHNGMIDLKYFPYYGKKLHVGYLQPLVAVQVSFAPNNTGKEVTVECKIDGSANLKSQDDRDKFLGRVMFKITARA
UniProt Q9ULX6, sequence (Q9ULX6 whole entry, looked up): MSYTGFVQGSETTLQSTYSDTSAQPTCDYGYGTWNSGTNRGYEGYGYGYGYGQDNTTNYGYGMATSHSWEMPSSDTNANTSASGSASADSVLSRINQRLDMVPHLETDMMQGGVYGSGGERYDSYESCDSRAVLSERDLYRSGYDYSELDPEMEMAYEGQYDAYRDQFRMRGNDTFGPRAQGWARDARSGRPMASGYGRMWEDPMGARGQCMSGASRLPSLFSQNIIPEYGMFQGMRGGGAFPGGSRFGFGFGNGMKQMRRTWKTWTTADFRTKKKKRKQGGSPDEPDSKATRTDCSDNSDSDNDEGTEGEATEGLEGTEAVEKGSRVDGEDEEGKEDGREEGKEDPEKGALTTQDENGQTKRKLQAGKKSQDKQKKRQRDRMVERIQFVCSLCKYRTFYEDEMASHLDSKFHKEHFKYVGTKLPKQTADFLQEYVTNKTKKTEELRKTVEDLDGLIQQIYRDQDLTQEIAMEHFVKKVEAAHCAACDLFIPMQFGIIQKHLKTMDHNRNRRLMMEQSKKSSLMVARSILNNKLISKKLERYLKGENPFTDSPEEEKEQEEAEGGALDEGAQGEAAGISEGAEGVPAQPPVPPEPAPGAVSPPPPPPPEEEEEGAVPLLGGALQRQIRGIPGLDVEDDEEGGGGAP

Target	log2 fold change (saracatinib)	log2 fold change (sotrastaurin)	log2 fold change (alvocidib)	log2 fold change (Tubastatin A)	log2 fold change [1]	log2 fold change (defactinib)	log2 fold change (rucaparib)	log2 fold change [2]	log2 fold change (encorafenib)	log2 fold change [3]	log2 fold change [4]	log2 fold change (filanesib)	log2 fold change (zotarolimus)	log2 fold change (idasanutlin)	log2 fold change (alisertib)	log2 fold change [5]	log2 fold change (gefitinib)	log2 fold change [6]	log2 fold change (lapatinib)	log2 fold change (pictilisib)
ATP9B (UniProt O43861)	0.13	-0.185	0.008	-0.055	-0.02	-0.025	0.081	-0.027	0.058	0.06	-0.019	0.192	-0.054	0.022	-0.039	0.023	0.101	0.178	0.019	0.012
AARS2 (UniProt Q5JTZ9)	0	-0.05	-0.1	-0.096	-0.019	-0.027	0.008	0.004	0	-0.017	-0.053	-0.159	0.029	-0.107	0.016	-0.012	-0.002	0.047	-0.005	0.06
ARMC8 (UniProt Q8IUR7)	-0.05	-0.07	-0.049	0.009	0.016	-0.005	0.017	0.228	0.026	-0.031	0.056	0.048	0	-0.016	-0.08	-0.014	-0.029	-0.016	0.046	0.005
AAMP (UniProt Q13685)	-0.002	0.006	-0.017	-0.049	0.022	-0.102	0.054	-0.014	-0.016	-0.009	-0.031	0.003	0.029	-0.052	-0.049	-0.027	0.026	0.033	0.024	-0.002
AFDN isoform 5 (UniProt P55196)	-0.034	-0.032	-0.095	0.025	-0.043	-0.115	0.023	0.035	0.077	-0.033	0.131	0.014	0.013	-0.06	0	0.034	-0.017	-0.009	-0.026	-0.009
AKAP8L (UniProt Q9ULX6)	-0.127	-0.203	-0.21	0.055	-0.097	-0.477 (active)	-0.008	0.027	0.025	0.049	0.032	0.064	0.097	0.205	0.041	-0.212	0.008	0.001	0.034	0.019
ARHGAP1 (UniProt Q07960)	-0.015	-0.03	-0.057	0.044	-0.032	-0.046	0.005	-0.019	0.001	-0.014	-0.016	0.084	0.038	0.004	-0.011	0.152	0.005	-0.036	-0.035	0.024
ATP13A3 (UniProt Q9H7F0)	-0.029	0.048	-0.159	0.002	-0.005	-0.014	0.091	0.013	0.037	0.037	-0.034	0.054	-0.158	-0.027	-0.098	-0.078	-0.02	-0.038	0.005	0.104
ANKZF1 (UniProt Q9H8Y5)	-0.146	-0.093	0.034	0.088	0.04	0.123	0.167	0.156	0.119	-0.274	-0.005	0.249	0.048	0.235	-0.034	0.042	-0.001	-0.022	-0.046	-0.002
ATP1B3 (UniProt P54709)	-0.019	0.084	-0.038	-0.014	0.004	-0.047	-0.033	0.016	-0.023	0.034	0.082	0.073	-0.034	0.014	-0.032	0.034	0.025	0.092	-0.051	-0.012
BYSL (UniProt Q13895)	-0.042	-0.101	-0.03	0.136	0.034	-0.004	-0.004	0.094	0.034	-0.073	-0.033	0.078	0.065	-0.057	0.022	0.207	-0.03	-0.057	0.032	-0.022
ATP1A1 (UniProt P05023)	0.046	0.039	-0.034	-0.026	-0.026	-0.024	-0.009	0.011	-0.001	0.014	0.09	0.013	0.002	0.004	-0.092	0.032	0.03	0.054	-0.019	-0.023
B4GALT1 (UniProt P15291)	-0.017	-0.07	-0.117	0.063	0.023	0.066	0.013	-0.041	0.032	-0.084	-0.04	0.014	0.067	0	0.051	-0.037	0.022	0.021	0.042	0.128
BLVRB (UniProt P30043)	0.101	-0.047	-0.083	-0.002	0.058	-0.045	0.043	0.061	-0.007	-0.003	0.113	-0.073	0.024	-0.045	-0.07	0.045	0.061	0.015	0.071	0.037
BPHL (UniProt Q86WA6)	0.056	0.019	-0.083	-0.259	0.025	-0.014	0.069	0.006	-0.012	-0.017	-0.118	-0.018	0.017	-0.007	0.004	0.081	0.049	-0.056	-0.033	0.033
